Test results as given in PubChem BioAssay (Tox21).
The source made the active and inactive calls. Entries that show only a call come without a potency. Unless noted, calls come from the whole dose curve; as a rule, active = well fitted curve in the direction sought with a large enough effect in the repeat runs; inconclusive = weak or mixed curves; inactive = no such curve, though single readings can be large; an effect the other way counts as inactive or inconclusive.

Key:
[1] = qHTS assay for identifying genotoxic compounds that show differential cytotoxicity against isogenic chicken DT40 cell lines with known DNA damage response pathways - wild type cell line (AID 743012); note: nearly all actives have a fitted effect of over 60% in size; note: potency is the fitted concentration of half-maximal effect
How it was run: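 Wild-type DT40 cells (300/well) exposed to compounds for 40 hours at 37 C/5% CO2. Viability read by CellTiter-Glo luminescence after 30 min at room temperature.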

[2] = qHTS assay for identifying genotoxic compounds that show differential cytotoxicity against isogenic chicken DT40 cell lines with known DNA damage response pathways - Rad54/Ku70 mutant cell line (AID 743015); note: nearly all actives have a fitted effect of over 60% in size; note: potency is the fitted concentration of half-maximal effect
[3] = qHTS assay to identify small molecule antagonists of the androgen receptor (AR) signaling pathway - cell viability counter screen (AID 743033; note: nearly all actives have a fitted effect of over 45% in size)
[4] = qHTS assay to identify small molecule antagonists of the thyroid receptor (TR) signaling pathway - cell viability counter screen (AID 743064); note: nearly all actives have a fitted effect of over 50% in size; note: potency is the fitted concentration of half-maximal effect
How it was run: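 Same-well viability check: GH3.TRE-Luc cells stimulated with 1 nM T3 alongside test compound for 23.5 h, followed by CellTiter-Fluor fluorescence.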

[5] = qHTS assay to identify small molecule antagonists of the thyroid receptor (TR) signaling pathway (AID 743065); note: nearly all actives have a fitted effect of over 55% in size; note: potency is the fitted concentration of half-maximal effect
How it was run: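 GH3.TRE-Luc rat pituitary cells (two TREs driving luciferase) were dosed with compound, then stimulated with 1 nM T3 (final) for 23.5 h at 37 C. ONE-Glo luminescence was the read-out, with CellTiter-Fluor fluorescence as the cytotoxicity counter-screen.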

[6] = system: thyroid hormone receptor (rat, GH3 cells); assay: qHTS assay to identify small molecule agonists of the thyroid receptor (TR) signaling pathway (AID 743066; calls by dose curve)
[7] = qHTS assay to identify small molecule antagonists of the estrogen receptor alpha (ER-alpha) signaling pathway - cell viability counter screen (AID 743074; calls by dose curve;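 note: HEK293 cells carrying ER-alpha-UAS-bla reporter stimulated with 17beta-estradiol; nearly all actives have a fitted effect of over 45% in size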; note: potency is the fitted concentration of half-maximal effect)
[8] = target: Estrogen receptor (Homo sapiens) (UniProt P03372); assay: qHTS assay to identify small molecule agonists of the estrogen receptor alpha (ER-alpha) signaling pathway (AID 743075; calls by dose curve; note: potency is the fitted concentration of half-maximal effect)
Estrogen receptor (Homo sapiens), sequence (P03372 whole entry, looked up): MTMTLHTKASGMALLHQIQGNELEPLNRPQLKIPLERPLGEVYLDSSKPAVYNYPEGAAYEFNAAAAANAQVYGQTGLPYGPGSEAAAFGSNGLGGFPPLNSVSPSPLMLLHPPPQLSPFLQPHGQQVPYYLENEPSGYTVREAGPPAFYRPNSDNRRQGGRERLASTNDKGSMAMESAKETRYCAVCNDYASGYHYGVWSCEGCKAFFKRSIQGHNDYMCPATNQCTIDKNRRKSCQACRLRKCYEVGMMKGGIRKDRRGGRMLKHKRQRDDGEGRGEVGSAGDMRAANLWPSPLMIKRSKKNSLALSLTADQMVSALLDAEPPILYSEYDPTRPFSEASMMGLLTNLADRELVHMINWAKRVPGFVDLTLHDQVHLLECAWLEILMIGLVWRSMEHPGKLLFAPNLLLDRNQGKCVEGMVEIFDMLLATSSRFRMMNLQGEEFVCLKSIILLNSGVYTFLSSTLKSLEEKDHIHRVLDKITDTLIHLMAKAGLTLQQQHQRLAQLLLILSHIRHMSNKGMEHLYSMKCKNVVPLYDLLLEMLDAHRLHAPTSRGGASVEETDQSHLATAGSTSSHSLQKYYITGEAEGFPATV

[9] = qHTS assay to identify small molecule antagonists of the estrogen receptor alpha (ER-alpha) signaling pathway using the BG1 cell line - cell viability counter screen (AID 743081);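 note: compound given together with 17beta-estradiol as the ER stimulus; nearly all actives have a fitted effect of over 45% in size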; note: potency is the fitted concentration of half-maximal effect
[10] = target: Androgen receptor (Homo sapiens) (UniProt P10275); assay: qHTS assay to identify small molecule antagonists of the androgen receptor (AR) signaling pathway (AID 743035; active = well fitted inhibition curve with a large enough effect in the signal ratio in the repeat runs, not every such curve was filed as active; inconclusive = weak or mixed curves, or effect the other way; inactive = no such curve, though single readings can be large or run the other way; the % refers to the signal ratio)
Androgen receptor (Homo sapiens), sequence (P10275 whole entry, looked up): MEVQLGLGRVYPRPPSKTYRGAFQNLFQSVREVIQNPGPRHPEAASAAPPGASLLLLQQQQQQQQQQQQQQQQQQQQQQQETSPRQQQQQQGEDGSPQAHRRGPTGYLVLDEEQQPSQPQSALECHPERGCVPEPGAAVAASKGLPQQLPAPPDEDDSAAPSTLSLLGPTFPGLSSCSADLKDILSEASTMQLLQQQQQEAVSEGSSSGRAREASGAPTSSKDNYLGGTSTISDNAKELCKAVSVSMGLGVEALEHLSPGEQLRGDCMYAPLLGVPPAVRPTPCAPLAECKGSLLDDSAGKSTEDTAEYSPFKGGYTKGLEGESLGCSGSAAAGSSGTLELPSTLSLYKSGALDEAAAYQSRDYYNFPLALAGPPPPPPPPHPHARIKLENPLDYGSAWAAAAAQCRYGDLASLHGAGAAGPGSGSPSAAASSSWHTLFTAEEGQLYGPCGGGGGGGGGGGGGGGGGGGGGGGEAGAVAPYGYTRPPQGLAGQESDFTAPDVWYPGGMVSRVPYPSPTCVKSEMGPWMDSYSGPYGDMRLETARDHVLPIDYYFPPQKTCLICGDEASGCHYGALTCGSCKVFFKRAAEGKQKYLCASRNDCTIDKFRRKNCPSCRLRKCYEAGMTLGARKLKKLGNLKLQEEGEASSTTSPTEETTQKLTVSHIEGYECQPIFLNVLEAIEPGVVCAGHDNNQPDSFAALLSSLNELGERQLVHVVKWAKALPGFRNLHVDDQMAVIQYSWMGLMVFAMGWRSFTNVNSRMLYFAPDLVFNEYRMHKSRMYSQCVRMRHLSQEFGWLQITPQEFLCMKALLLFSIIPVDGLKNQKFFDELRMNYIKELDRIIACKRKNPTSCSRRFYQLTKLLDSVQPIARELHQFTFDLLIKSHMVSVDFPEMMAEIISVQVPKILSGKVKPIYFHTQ
How it was run: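 HEK293 cells stably carrying UAS-beta-lactamase reporter, 2,000/well, given compounds plus R1881 agonist and incubated 16 h at 37C. LiveBLAzer B/G FRET substrate then added for 2 h at room temperature before fluorescence reading.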

[11] = target: Androgen receptor (Homo sapiens) (UniProt P10275); assay: qHTS assay to identify small molecule agonists of the androgen receptor (AR) signaling pathway using the MDA cell line (AID 743040; note: nearly all actives have a fitted effect of over 20% in size)
How it was run: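 MDA-kb2 breast carcinoma cells carrying MMTV-luciferase (responsive to AR and GR), plated 5 h then treated 16 h with compounds at 37C, 0% CO2. Read-out was ONE-Glo luminescence after 30 min at room temperature.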

[12] = qHTS assay to identify small molecule antagonists of the androgen receptor (AR) signaling pathway using the MDA cell line - cell viability counter screen (AID 743041; note: nearly all actives have a fitted effect of over 45% in size)
How it was run: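 MDA-kb2 AR-luc cells (MMTV-luciferase, AR/GR responsive) treated with compounds plus R1881 agonist for 16 h at 37C. CellTiter-Fluor added at 15.5 h; fluorescence read after 30 min in the same wells.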

[13] = target: Androgen receptor (Homo sapiens) (UniProt P10275); assay: qHTS assay to identify small molecule antagonists of the androgen receptor (AR) signaling pathway using the MDA cell line (AID 743042; note: nearly all actives have a fitted effect of over 55% in size)
How it was run: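 MDA-kb2 breast carcinoma cells carrying MMTV-luciferase (AR/GR responsive) were co-treated with compounds and the agonist R1881 for 16 h at 37C. Inhibition read as ONE-Glo luminescence; CellTiter-Fluor fluorescence measured in parallel for cytotoxicity.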

[14] = target: Estrogen receptor (Homo sapiens) (UniProt P03372); assay: qHTS assay to identify small molecule antagonists of the estrogen receptor alpha (ER-alpha) signaling pathway (AID 743069; active = well fitted curve in the direction sought with a large enough effect in the signal ratio in the repeat runs, not every such curve was filed as active; inconclusive = weak or mixed curves, or effect the other way; inactive = no such curve, though single readings can be large or run the other way; the % refers to the signal ratio; note: potency is the fitted concentration of half-maximal effect)
How it was run: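 HEK293 ER-alpha-UAS-bla GripTite cells, held overnight in 2% charcoal-stripped FBS, 5,000 cells/well, preincubated 4 h, then compound plus 17beta-estradiol for 18 h at 37C. Beta-lactamase read by LiveBLAzer B/G FRET substrate, 2 h at room temperature.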

[15] = target: Estrogen receptor (Homo sapiens) (UniProt P03372); assay: qHTS assay to identify small molecule agonists of the estrogen receptor alpha (ER-alpha) signaling pathway using the BG1 cell line (AID 743079); note: nearly all actives have a fitted effect of over 20% in size; note: potency is the fitted concentration of half-maximal effect
[16] = target: Aromatase (Homo sapiens) (UniProt P11511); assay: qHTS assay to identify aromatase inhibitors (AID 743083); note: series mostly up to about 70 µM; nearly all actives have a fitted effect of over 55% in size
Aromatase (Homo sapiens), sequence (P11511 whole entry, looked up): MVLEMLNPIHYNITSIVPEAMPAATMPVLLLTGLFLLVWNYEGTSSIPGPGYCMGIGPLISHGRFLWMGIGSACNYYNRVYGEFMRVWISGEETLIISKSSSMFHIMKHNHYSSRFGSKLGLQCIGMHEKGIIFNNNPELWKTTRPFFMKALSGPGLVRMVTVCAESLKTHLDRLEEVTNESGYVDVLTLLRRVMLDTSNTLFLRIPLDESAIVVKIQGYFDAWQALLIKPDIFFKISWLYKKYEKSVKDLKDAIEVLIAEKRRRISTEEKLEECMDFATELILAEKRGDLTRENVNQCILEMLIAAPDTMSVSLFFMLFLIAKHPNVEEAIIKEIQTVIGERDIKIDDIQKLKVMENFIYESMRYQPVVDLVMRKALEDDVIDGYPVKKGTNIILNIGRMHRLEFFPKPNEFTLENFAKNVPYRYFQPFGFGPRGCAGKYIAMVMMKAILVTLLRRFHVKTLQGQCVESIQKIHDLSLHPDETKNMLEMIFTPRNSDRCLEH

[17] = qHTS assay to identify small molecule antagonists of the glucocorticoid receptor (GR) signaling pathway - cell viability counter screen (AID 720693); note: nearly all actives have a fitted effect of over 55% in size
[18] = qHTS assay to identify small molecule antagonists of the estrogen receptor alpha (ER-alpha) signaling pathway using the BG1 cell line (AID 743080; calls by dose curve;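 note: BG1 cells stimulated with 17beta-estradiol alongside compound; series mostly up to about 70 µM; nearly all actives have a fitted effect of over 25% in size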)
How it was run: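 BG1Luc4E2, endogenous ER-alpha, 4xERE-luc; 5 d charcoal-stripped FBS, phenol red free; 24 h plating; cpd + 17beta-estradiol 21.5 h, 37 C/5% CO2; CellTiter-Fluor viability 30 min, then ONE-Glo luciferase 30 min RT.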

[19] = qHTS assay for identifying genotoxic compounds that show differential cytotoxicity against isogenic chicken DT40 cell lines with known DNA damage response pathways - Rev3 mutant cell line (AID 743014); note: nearly all actives have a fitted effect of over 55% in size; note: potency is the fitted concentration of half-maximal effect

Structure (SMILES) | Potency [1] | Potency [2] | Potency [3] | Potency [4] | Potency [5] | outcome [6] | Potency [7] | Potency [8] | Potency [9] | Potency [10] | outcome [11] | Potency [12] | Potency [13] | Potency [14] | Potency [15] | Potency [16] | Potency [17] | Potency [18] | Potency [19]
Cc1cc(C(C#N)c2ccc(Cl)cc2)c(Cl)cc1NC(=O)c1cc(I)cc(I)c1O (stereo unspecified) | 26.6 µM (active) | 26.6 µM (active) | inactive | 23.7 µM (active) | 26.6 µM (active) | inactive | 5.35 µM (active) | inactive | inactive | – | – | – | – | – | – | – | – | – | –
Cc1cc(C)c(/C=C2\C(=O)Nc3ccccc32)[nH]1 | inactive | – | inactive | – | – | inactive | inactive | – | – | inactive | inactive | inactive | inactive | 26.8 µM [inconclusive] (active) | inactive | inactive | – | – | –
C=Cc1ccccc1C=C | – | – | – | inactive | – | inactive | – | inactive | inactive | – | – | inactive | – | inactive | inactive | inactive | inactive | inactive | –
CCCCCC(C)OC(=O)COc1ccc(Cl)c2cccnc12 (stereo unspecified) | – | – | – | – | – | inactive | – | inactive | inactive | – | – | inactive | – | – | inactive | – | inactive | inactive | inactive
COC(=O)Nc1nc2ccc(C(=O)c3ccccc3)cc2[nH]1 | 0.285 µM (active) | 0.403 µM (active) | inactive | 0.285 µM (active) | – | – | – | – | inactive | – | inactive | inactive | inactive | – | inactive | inactive | – | inactive | 0.32 µM (active)
CN1CCN2c3ccccc3Cc3ccccc3C2C1 (stereo unspecified) | 13.3 µM (active) | 21.1 µM (active) | inactive | 26.6 µM (active) | 23.7 µM (active) | – | 23.9 µM (active) | inactive | 26.6 µM (active) | – | inactive | – | – | – | – | inactive | – | – | 26.6 µM (active)
Cc1cccc2cccnc12 | inactive | inactive | inactive | inactive | inactive | inactive | inactive | – | inactive | – | – | – | – | – | – | inactive | – | – | inactive
CC[C@H](C)COC(=O)/C=C/c1ccc(N=Cc2ccc(OC)cc2)cc1 | – | – | – | – | – | inactive | – | inactive | inactive | – | – | – | – | – | 2.73 µM (active) | – | inactive | – | 61 µM (active)
Clc1nnc(Cl)c2ccccc12 | – | inactive | inactive | inactive | inactive | inactive | inactive | inactive | – | – | – | inactive | – | inactive | inactive | inactive | inactive | – | –
CCCC[P+](C)(CCCC)CCCC | – | – | inactive | inactive | inactive | inactive | inactive | – | inactive | – | – | inactive | – | inactive | – | inactive | inactive | inactive | –
C=CC(=O)Nc1cc2c(Nc3ccc(F)c(Cl)c3)ncnc2cc1OCCCN1CCOCC1 | 5.31 µM (active) | 5.96 µM (active) | inactive | 5.31 µM (active) | – | – | – | 23.9 µM [inconclusive] (active) | – | – | inactive | – | – | – | 29.8 µM (active) | inactive | – | – | 8.41 µM (active)
CCc1oc2ccccc2c1C(=O)c1cc(I)c(O)c(I)c1 | 29.8 µM (active) | – | inactive | 29.8 µM (active) | – | inactive | – | inactive | inactive | – | – | – | – | – | – | – | – | – | 33.5 µM (active)
